# Laboratory results as given in PubChem BioAssay (NCI).
# “And” between values parts separate entries of the source, which are not always exact repeats. Identical values can stand only once. This is part of a sample that, as a whole, favours compounds with a hit. Of some 83,000 tested, about 20% had one in any assay.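 In brief: 96-well plates, 48 h treatment, single concentration, percent growth endpoint.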 The source made the active and inactive calls. How the source made its calls: active means growth percent below 10; inactive means the rest.
# Tested on: HL-60(TB) leukemia
# Assay: NCI-60 one-dose screen, 48 h (100 = growth as untreated, 0 = no growth, -100 = all killed)
structure (smiles),measurement,setting,value
CCCCCCCCCCCCCCCCNC(=O)Nc1ccc(C)c(NC(=O)NCCCCCCCCCCCCCCCC)c1,growth,10 µM unless noted,98.8% (inactive)
O=c1[nH]cc(F)c(=O)[nH]1,growth,10 µM,59.7% (inactive)
same,growth,25 µM,47.9% (inactive)
same,growth,50 µM,77.6% (inactive)
CC(=O)/C=C/c1ccc(N(C)Cc2ccc(C(C)(C)C)cc2)cc1,growth,10 µM,53.9% (inactive)
same,growth,100 µM,-48.9% (active)
CC1(C)OB(c2ccc(Cn3cc(F)c(=O)[nH]c3=O)cc2)OC1(C)C,growth,10 µM,97.7% (inactive)
same,growth,50 µM,32.5% (inactive)
O=C(Nc1ccc(Cl)c(Cl)c1)Nc1ccc(Cl)c(Cl)c1,growth,10 µM unless noted,-56.8% (active) and 13% (inactive)
CCOc1ccc2cc(-c3nn(CC4CCN(C)CC4)c4ncnc(N)c34)ccc2c1,growth,10 µM unless noted,96.7% (inactive) and 54.3% (inactive)
COc1cccc2c1C(=O)c1c(O)c3c(c(O)c1C2=O)C[C@@](O)(C(=O)CO)C[C@@H]3OC1CC(N)C(O)C(C)O1 (stereo not given in full),growth,0.0025 µM,100% (inactive)
same,growth,2.5 µM,81.9% (inactive)
same,growth,10 µM,-21.8% (active)
O=C(O)c1sccc1O,growth,10 µM,62.6% (inactive)
same,growth,100 µM,3.63% (active)
O=C1CCc2c(sc3[nH]c(=S)n(-c4ccc(OC(F)(F)F)cc4)c(=O)c23)C1,growth,10 µM unless noted,39.7% (inactive)
CCCCCCCCCCCCCCCc1ccc(Cl)c(O)c1Cl (tested in a mixture with another compound),growth,0.25 µM,18.3% (inactive)
same,growth,10 µM,118% (inactive)
CC#C[C@]1(O)CC[C@H]2[C@@H]3CCC4=CC(=O)CCC4=C3[C@@H](c3ccc4c(c3)OCO4)C[C@@]21C,growth,10 µM,67.5% (inactive)
same,growth,100 µM,-22.9% (active)
